In the library only some 2.6% were active in any assay of this set; here they are far more common.
A549 viability: Nrf2 qHTS screen for inhibitors: counterscreen for cytotoxicity | A549 ARE-Fluc cells, CellTiter-Fluor viability, 18-24 h | Potency, µM (top dose mostly 46 µM), most hits filed as inhibitors | hit rate 0.16% among 390,000 | AID 504648, 2011
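Cytotoxicity counterscreen: CellTiter-Fluor fluorescence was measured in A549 ARE_Fluc cells after 18-24 h of compound exposure in a concentration series. The subsequent BugLite luminescent read reports ARE-luciferase activity.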
CCT chaperon mod: High-Throughput Screening for Modulators of Cytosolic Chaperonin Activity. activity change, % (concentration not given with the values), hits read low. purified chaperonin ATPase assay, HTRF ADP detection, 30 min. AID 651819, 2012. hit rate 0.3% among 360,000; in the data active means activity change below about -30%
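Enzyme 40 or 20 nM (batch-dependent) in Tris pH 7.4/KCl/MgCl2/DTT; cpd 76 uM single point; ATP 10 uM; 30 min 37 °C; Transcreener ADP HTRF detection, 30 min RT; ratio 665/615.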
TCR activator: Activators of T cell receptors: qHTS campaign | Potency, µM (highest dose often 9.22 µM), actives largely listed as activators | AID 504894, 2011 | primary human leukocytes, anti-CD3, IL-2 HTRF, 48 h | 330,000 tested, under 10 active
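IL-2 release read by HTRF sandwich (Eu cryptate donor, d2 acceptor, 665 nm emission) after 48 hr exposure of primary human leukocytes to compound together with anti-CD3 beads in the absence of co-stimulatory signals.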
Nrf2 activator: qHTS of Nrf2 Activators | AREc32 ARE-luciferase reporter (MCF7-derived line), luminescence, 24 h | hit rate 0.31% among 410,000 | Potency, µM (highest dose often 46.1 µM), actives largely listed as activators | AID 624171, 2012; further: nearly all actives have a fitted effect of over 65% in size
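Luminescent ARE reporter assay in AREc32_Fluc cells: overnight plating at 37 deg C, 24 hr compound incubation, Steady-Glo added, 30 min RT before reading.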
Nrf2 inh: Nrf2 qHTS screen for inhibitors | A549 ARE-Fluc reporter, luciferase luminescence, 18-24 h | Potency, µM (series often up to 46 µM), most hits filed as inhibitors | hit rate 2.1% among 360,000; further: nearly all actives have a fitted effect of over 60% in size
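Reporter: ARE-Fluc in A549. Exposure: 18-24 h, 37 °C, 5% CO2, 5% FBS OPTI-MEM. Readouts: fluorescent cytotoxicity (CellTiter-Fluor), then luminescent Nrf2 signal after BugLite.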
AT treatment: qHTS Assay for Identifying a Potential Treatment of Ataxia-Telangiectasia. F2112 A-T fibroblasts, KAP-1 phosphorylation AlphaLISA; neocarzinostatin DNA damage 30 min before lysis. hit rate 0.19% among 320,000. Potency, µM (highest dose often 57.5 µM), most hits filed as activators; further: nearly all actives have a fitted effect of over 45% in size
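ATM-like activity read as KAP-1 phosphorylation via AlphaLISA donor/acceptor antibody pairs after lysis and 6 hr at 25C. Cells were ATM-null patient fibroblasts (F2112, hTERT), dosed 60 min, then exposed to the DSB inducer NCS for 30 min.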
Hits are given with their value. Unless noted, the call rests on the fitted dose curve; in most records, active means well fitted curve in the direction sought with a large enough effect; inconclusive means small, poorly fitted or top-dose-only effect, or another doubt; inactive means no such curve, though single readings can be large; an effect the other way counts as inactive or inconclusive.

Results for COC(=O)C1=C(c2ccc(OC(F)(F)F)cc2)C[C@@H]2CC[C@H]1N2C(=O)NCCOc1ccc(OC)cc1 ?
A549 viability: inactive; CCT chaperon mod: inactive; TCR activator: inactive; Nrf2 activator: inactive; Nrf2 inh: 23µM; AT treatment: inactive

Results for O=C(O)COc1ccc(Cl)cc1Cl ?
A549 viability: inactive; CCT chaperon mod: inactive; TCR activator: inactive; Nrf2 activator: inactive; Nrf2 inh: inactive

What do the screens show for `NC(N)=S`?
A549 viability: inactive; CCT chaperon mod: inactive; TCR activator: inactive; Nrf2 activator: inactive; Nrf2 inh: inactive; AT treatment: inactive

What do the screens show for `Cc1ccc(C)c(S(=O)(=O)c2nnn3c2nc(N2CCCC2)c2sccc23)c1`?
A549 viability: inactive; Nrf2 activator: inactive; Nrf2 inh: inconclusive

Results for COc1ccc2c(c1)[nH]c1c(C)nccc12 ?
A549 viability: inactive; CCT chaperon mod: inactive; TCR activator: inactive; Nrf2 activator: inactive; Nrf2 inh: 23µM; AT treatment: inactive

Results for CC(=O)OC(C)(C)/C=C/C(=O)[C@](C)(O)[C@H]1[C@H](O)C[C@@]2(C)[C@@H]3CC=C4[C@H](C[C@H](O)C(=O)C4(C)C)[C@]3(C)C(=O)C[C@]12C ?
A549 viability: inconclusive; CCT chaperon mod: inactive; TCR activator: inactive; Nrf2 activator: inactive; Nrf2 inh: inconclusive; AT treatment: inconclusive

Results for Cc1ccc(NC(=O)COC(=O)/C=C/c2ccco2)cc1S(=O)(=O)N(C)C ?
A549 viability: inactive; CCT chaperon mod: inactive; TCR activator: inactive; Nrf2 activator: inconclusive; Nrf2 inh: inactive; AT treatment: inactive

What do the screens show for `CCNC(=O)O/N=C(\C)c1sc(-c2ccc(Cl)cc2)nc1C`?
A549 viability: inactive; CCT chaperon mod: inactive; TCR activator: inactive; Nrf2 activator: inactive; Nrf2 inh: inconclusive; AT treatment: inactive

What do the screens show for `COc1ccc(NC(=O)CCc2nc(C3=CCN(Cc4cccc(Cl)c4)CC3)no2)cc1OC`?
A549 viability: inactive; Nrf2 activator: inactive

What do the screens show for `CC(=NCCc1c[nH]c2ccccc12)c1c(O)n(Cc2ccccc2)c(=O)[nH]c1=O`?
A549 viability: inactive; CCT chaperon mod: inactive; TCR activator: inactive; Nrf2 activator: inactive; Nrf2 inh: inconclusive; AT treatment: 32µM

What do the screens show for `O=c1[nH]c(=O)n(Cc2ccco2)c(O)c1C=NC1CC1`?
A549 viability: inactive; CCT chaperon mod: inactive; TCR activator: inactive; Nrf2 activator: inactive; Nrf2 inh: inactive; AT treatment: inactive

What do the screens show for `C[CH2][Hg][S]c1ccccc1C(=O)O`?
A549 viability: 16.4µM; CCT chaperon mod: inactive; TCR activator: inactive; Nrf2 activator: inconclusive; Nrf2 inh: inconclusive

What do the screens show for `C[C@@H]1O[C@@H](O[C@@H]2C=C3CC[C@@H]4C(CC[C@]5(C)[C@@H](c6ccc(=O)oc6)CC[C@]45O)[C@@]3(C)CC2)[C@H](O)[C@H](O)[C@H]1O` (some centres undefined)?
A549 viability: inconclusive; CCT chaperon mod: inactive; TCR activator: inactive; Nrf2 activator: inactive; Nrf2 inh: 0.023µM; AT treatment: inactive

Results for NC(=O)c1cc(N2CC2)c([N+](=O)[O-])cc1[N+](=O)[O-] ?
A549 viability: inconclusive; CCT chaperon mod: inactive; TCR activator: inactive; Nrf2 activator: inactive; Nrf2 inh: 13µM

What do the screens show for `COc1ccc(C(=O)NCCn2cc(SC(C)c3ccccc3)c3ccccc32)cc1OC` (centres undefined)?
A549 viability: inactive; Nrf2 activator: inactive; Nrf2 inh: 23.1µM

What do the screens show for `C/C=C1/C[C@@H](C)[C@@](C)(O)C(=O)OCC2=CCN3CC[C@@H](OC1=O)[C@@H]23`?
A549 viability: inactive; Nrf2 inh: inactive

What do the screens show for `COC(=O)C1=C(c2ccc(OC(F)(F)F)cc2)C[C@@H]2CC[C@H]1N2C(=O)NCCNC(C)=O`?
A549 viability: inactive; CCT chaperon mod: inactive; TCR activator: inactive; Nrf2 activator: inactive; Nrf2 inh: inactive; AT treatment: inactive

Results for COC(=O)C1=C(c2ccc(-c3ccccc3)c(F)c2)C[C@@H]2CC[C@H]1N2C(=O)NCCOc1ccc(OC)cc1 ?
A549 viability: inactive; CCT chaperon mod: inactive; TCR activator: inactive; Nrf2 activator: inactive; Nrf2 inh: 16µM; AT treatment: inactive

Results for C[C@@H]1O[C@@H](O[C@@H]2C=C3CCC4C(CC[C@]5(C)[C@@H](c6ccc(=O)oc6)CC[C@]45O)[C@@]3(C)CC2)[C@H](O)[C@H](O)[C@H]1O (some centres undefined) ?
A549 viability: inconclusive; CCT chaperon mod: inactive; TCR activator: inactive; Nrf2 activator: inactive; Nrf2 inh: inconclusive; AT treatment: inactive

How did CCN(CC)C(=O)c1ccc(NC(=O)CCn2nc(-c3ccc(C)cc3)c3ccccc3c2=O)cc1 do in these assays?
A549 viability: inactive; Nrf2 activator: inactive; Nrf2 inh: 18.4µM

What do the screens show for `Cc1ccc(-c2nnc(Nc3ccc(O)cc3)c3ccccc23)cc1S(=O)(=O)N1CCOCC1`?
A549 viability: inactive; Nrf2 activator: inactive; Nrf2 inh: inconclusive

What do the screens show for `Cc1cccc(C(=O)Nc2nnc(SCC(=O)NCc3ccco3)s2)c1`?
A549 viability: inactive; CCT chaperon mod: inactive; TCR activator: inactive; Nrf2 activator: 3.2µM; Nrf2 inh: inactive

Results for Cc1cc(O)c2c(c1)C(=O)C13C(=C2O)C(=O)[C@H]2[C@@H](O)[C@@H]1[C@H]1[C@H](O)[C@@H]3C(=O)C3=C(O)c4c(O)cc(C)cc4C(=O)C312 (some centres undefined) ?
A549 viability: inconclusive; CCT chaperon mod: inactive; TCR activator: inactive; Nrf2 activator: inactive; Nrf2 inh: inconclusive; AT treatment: 8.91µM
